# Screening data from PubChem BioAssay.
# DT40 TDP1 no CPT = qHTS for Inhibitors of human tyrosyl-DNA phosphodiesterase 1 (TDP1): qHTS in cells in absence of CPT; DT40 Tdp1-/- hTDP1 cells, no CPT, ATP luminescence, 48 h; Potency, µM (doses to about 46.2 µM), for inactives: at the highest dose activity change, negative = growth inhibition, actives largely listed as inhibitors; actives 15% (n = 420,000); AID 686978, 2013; also: potency is read from the fitted curve at half-maximal effect; nearly all actives have a fitted effect of over 55% in size
#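 A cellular qHTS used chicken DT40 cells lacking endogenous Tdp1 but carrying stably transfected human TDP1. Compounds were applied without camptothecin, and cell growth kinetics were judged by ATP-dependent luminescence after ≥48 hr.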
# HT1080NT lethal = qHTS for induction of synthetic lethality in tumor cells producing 2HG: qHTS for the HT-1080-NT fibrosarcoma cell line; Potency, µM (doses to about 46.1 µM), without a hit: at the top dose activity, negative = less viability, actives largely listed as cytotoxic; HT-1080-NT fibrosarcoma viability, CellTiter-Glo ATP luminescence, 48 h; actives 1.6% (n = 360,000);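 also: NT is the 2HG producing partner of a matched IDH1 knockdown line; potency is read from the fitted curve at half-maximal effect; 0% = DMSO-treated cells and -100% = media-only wells without cells; nearly all actives have a fitted effect of over 55% in size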
#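 Viability by CellTiter-Glo luminescence after 48 h compound exposure at 37C of HT-1080-NT cells (750/well, RPMI, 5% FBS). % activity scaled between DMSO wells and medium-only wells, then curve-fitted and categorized by curve class.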
# DT40 TDP1 CPT = qHTS for Inhibitors of human tyrosyl-DNA phosphodiesterase 1 (TDP1): qHTS in cells in presence of CPT; chicken DT40 Tdp1-/-;hTDP1 cells + 20 nM CPT, ATP luminescence, 48 h; Potency, µM (series often up to 46.2 µM), for inactives: at the highest dose activity change, negative = growth inhibition, hits mostly inhibitors; actives 12% (n = 420,000); also: potency is read from the fitted curve at half-maximal effect; nearly all actives have a fitted effect of over 55% in size
#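 Chicken DT40 Tdp1-/- cells stably complemented with human TDP1 were seeded at 400 cells/well in medium containing 20 nM camptothecin, exposed to pin-transferred compounds, and grown at 37 °C for at least 48 hr. Viability was read as ATP luminescence.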
# IL-1B inflam inh = qHTS for Inhibitors of Inflammasome Signaling: IL-1-beta AlphaLISA Primary Screen. activity change, % at 57.5 µM. actives 4.7% (n = 360,000). THP-1 LPS/ATP IL-1B secretion, AlphaLISA, 16 h; stronger effect = lower value. AID 743279, 2014; in the data active = activity change below about -50%; inconclusive = mostly about -30% to -49%
#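 THP-1 cells pretreated 1 hr with compounds (up to 57.5 uM final), then stimulated with LPS (250 ng/mL final) plus ATP (1.25 mM final); secreted IL-1B measured by AlphaLISA after 16 hr, decreased signal indicating inhibition.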
# HT1080 IDH1KD tx = qHTS for induction of synthetic lethality in tumor cells producing 2HG: qHTS for the HT-1080-IDH1KD cell line; HT-1080 IDH1 knockdown viability, ATP luminescence, 48 h; Potency, µM (series often up to 46.1 µM), for inactives: top-dose activity, negative = toxicity, hits mostly cytotoxic; actives 2% (n = 360,000); AID 686971, 2013;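 also: potency is read from the fitted curve at half-maximal effect; 0% = DMSO wells and -100% = cell-free medium wells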
#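 Luminescent ATP read-out (CellTiter-Glo, 10 min at room temperature) after 48 h compound exposure at 37 °C gave viability of IDH1-knockdown HT-1080 cells. Activity was normalised to DMSO and cell-free wells, then fitted as concentration-response curves.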
# 12-LOX inh = Primary qHTS assay for inhibitors of human arachidonate 12S-lipoxygenase (ALOX12): Round 2 | Polyunsaturated fatty acid lipoxygenase ALOX12 (Homo sapiens), P18054 | purified 12hLO, xylenol orange hydroperoxide absorbance | Potency, µM (titrated, usually from 108 µM), inactives show at the highest dose activity change, negative = inhibition, usual class: inhibitors | actives 1.1% (n = 580,000); also: potency is read from the fitted curve at half-maximal effect
# Target sequence (P18054 whole entry, looked up): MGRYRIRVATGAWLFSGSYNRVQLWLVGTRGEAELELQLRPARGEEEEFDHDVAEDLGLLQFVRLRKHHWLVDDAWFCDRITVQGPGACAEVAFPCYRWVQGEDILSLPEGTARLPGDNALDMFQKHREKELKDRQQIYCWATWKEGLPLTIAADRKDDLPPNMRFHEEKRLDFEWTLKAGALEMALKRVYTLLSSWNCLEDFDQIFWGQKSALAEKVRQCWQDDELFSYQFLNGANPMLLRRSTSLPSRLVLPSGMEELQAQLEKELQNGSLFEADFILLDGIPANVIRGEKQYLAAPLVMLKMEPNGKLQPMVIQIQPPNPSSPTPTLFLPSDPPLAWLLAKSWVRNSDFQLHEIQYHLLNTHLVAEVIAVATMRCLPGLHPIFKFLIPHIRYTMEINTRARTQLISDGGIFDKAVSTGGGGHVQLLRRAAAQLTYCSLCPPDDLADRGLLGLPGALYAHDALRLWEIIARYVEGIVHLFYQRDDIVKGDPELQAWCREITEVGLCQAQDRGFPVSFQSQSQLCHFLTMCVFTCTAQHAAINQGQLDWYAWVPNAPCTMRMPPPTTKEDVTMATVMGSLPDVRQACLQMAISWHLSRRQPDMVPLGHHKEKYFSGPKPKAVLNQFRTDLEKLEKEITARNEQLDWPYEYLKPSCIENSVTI
#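 Purified human 12hLO (150 nM final) in 25 mM Hepes, 0.01% Triton X-100, pH 7.0 was preincubated 15 min at room temperature with compound. Then 40 uM arachidonic acid was added, 30 min. Hydroperoxide was read by Fe-XO absorbance ratio 573/405 nm.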
# Starred values were filed as active, the others as inactive; ? = inconclusive; · = no result given; [ ] = remark or other dose. The full list was thinned out, with hits kept by preference. Unless noted, calls follow the shape of the dose curve; as a rule, active = well fitted curve in the direction sought with a large enough effect; inconclusive = small, poorly fitted or top-dose-only effect, or another doubt; inactive = no such curve, though single readings can be large; an effect the other way counts as inactive or inconclusive. Unless noted, % is scaled to controls: 0 for no effect and ±100 for the full control effect.
SMILES,DT40 TDP1 no CPT,HT1080NT lethal,DT40 TDP1 CPT,IL-1B inflam inh,HT1080 IDH1KD tx,12-LOX inh
Cc1ccc(S(=O)(=O)N2CCN(c3ccc4nnc(-c5ccccc5)n4n3)CC2)cc1,?,-2%,?,4,9%,?
COc1ccc(N2CC(C(=O)N3CCC(C(=O)N4CCN(c5ncccn5)CC4)C3)NC2=O)cc1 (configuration not stated),·,·,·,·,·,0%
COc1cc([C@@H]2[C@H]3CNCC=C3C(C#N)=C(N)C2(C#N)C#N)ccc1OC(C)C,?,-3%,9.2µM*,-19,-2%,43%
O=C(NC1CCCCCC1)C1CCN(S(=O)(=O)c2ccccc2)CC1,-29%,-1%,-4%,-10,-4%,0%
N#Cc1ccccc1S(=O)(=O)NC(=O)[C@H]1O[C@@H](n2cnc3c(N)ncnc32)[C@H](O)[C@@H]1O,13µM*,18%,?,0,14%,-25%
Cc1nc2ccc(NC(=O)c3ccc(Br)o3)cc2s1,?,-7%,-16%,-57*,1%,-3%
CC1CCN(Cc2c(C(=O)N/N=C/c3cccc(Cl)c3)nnn2-c2nonc2N)CC1,?,4%,?,20,-8%,-9%
CCCNC(=O)CCCNC(=O)c1ccc(Cl)cc1,·,·,·,·,·,-1%
c1csc(CNC[C@H]2Cn3ccnc3CO2)c1,·,·,·,·,·,19%[176 µM]
CCOC(=O)Cc1csc(NC(=O)c2cc(C)c(C)s2)n1,23µM*,27%,?,-9,7%,?
O=c1[nH]nc(CNc2ccc(OC(F)(F)F)cc2)c2ccccc12,18µM*,1%,21µM*,12,0%,-2%
COc1ccc(Cl)cc1-c1ccc2c(c1)C(=O)N1CC[C@H](NC(=O)c3cccs3)[C@H]1C(=O)N2,·,·,·,·,·,-5%
O=C(NCc1cccc(CN2CCOCC2)c1)c1cc2ccccc2oc1=O,·,·,·,·,·,-19%
CCSc1nc2n(n1)C(c1ccc(CC)cc1)C(C(=O)Nc1ccccc1OC)=C(C)N2 (configuration not stated),23µM*,·,16µM*,·,·,-3%
COc1ccc(/C=C2\CCCCC2=O)cc1,-23%,19%,9%,-4,-1%,0%
CC(C)CCN1CC[C@H](c2nnc(-c3cccnc3)o2)C1,·,·,·,·,·,54%[176 µM]
CCNc1nc(NC(C)CC)nc(Oc2ccc(C(=O)OC)cc2)n1 (configuration not stated),·,·,·,·,·,11%
O=C(Nc1ccc(Br)cc1)c1cccc(N2C(=O)CCC2=O)c1,-15%,-8%,0%,0,-8%,1%
O=C(Nc1ccc(Cl)cn1)C1CCCN1S(=O)(=O)c1ccccc1 (configuration not stated),12µM*,-3%,21µM*,13,-2%,-7%
CC(C)(Oc1ccc(Cl)cc1)C(=O)NCc1n[nH]c(=O)c2ccccc12,?,-23%,21µM*,33,-5%,4%
COCCNC(=O)CCCN1C(=O)COc2ccc(C(=O)COc3ccccc3Cl)cc21,·,·,·,·,·,35%
Cc1ccc(N(C(=O)CNC(=O)c2ccco2)C(C(=O)NCC2CCCO2)c2ccccc2)cc1C (configuration not stated),21µM*,2%,-29%,-18,-2%,1%
CCN1CCc2c(sc(NC(=O)c3ccc(S(=O)(=O)N(C)c4ccccc4)cc3)c2C(=O)NC)C1,21µM*,-21%,16µM*,0,-24%,·
CCOc1cc(CNc2ccccc2)cc(Br)c1OCC(=O)NC(C)(C)C,?,?,?,-87*,?,-24%
CC(C)=CCOc1ccc([C@@H]2COc3c(ccc4c3C=CC(C)(C)O4)C2)c(O)c1,21µM*,?,16µM*,-20,?,-14%
SMILES,DT40 TDP1 no CPT,HT1080NT lethal,DT40 TDP1 CPT,IL-1B inflam inh,HT1080 IDH1KD tx,12-LOX inh
C[C@H](c1ccccc1)N1C[C@H](COCc2ccccc2)Oc2cc(N3CC[C@H](N(C)C)C3)ccc2S1(=O)=O,?,23µM*,?,-22,15µM*,?
Cc1ccc(N=Nc2ccc(N)cc2C)c(S(N)(=O)=O)c1,-24%,?,-22%,-8,12%,?
CC(C)CN1CCC(=O)N([C@H](COc2ccccc2)Cc2ccccc2)CC1,11µM*,-1%,23µM*,-8,-1%,-4%
CCOC(=O)C1=CN(CC(=O)NC(C)CCc2ccccc2)S(=O)(=O)N=C1C (configuration not stated),·,·,·,·,·,63%
CC(C)(C)OC(=O)N1CCC(c2c(C(=O)NCc3ccco3)cnn2-c2ccc(F)cc2F)CC1,?,·,23µM*,·,·,-13%
Cc1cccc(OCC(O)CN2CCOCC2)c1 (configuration not stated),5%,-1%,3%,-15,-1%,1%
CCOC(=O)c1ccc(Nc2ncnc3ccc(C)cc23)cc1,?,-26%,-21%,8,-28%,9%
Cc1cc(Cl)c(C(=O)Nc2cccc(C(F)(F)F)c2)c(C)n1,-28%,-16%,-28%,-54*,-12%,?
CCOc1ccc(CC(=O)N2CCC3(CC2)CN(C(C)=O)CC3COC)cc1 (configuration not stated),·,·,·,·,·,19%
COc1ccc(N2CCN(C3C(=O)Nc4ccccc4-n4nnnc43)CC2)cc1 (configuration not stated),-26%,0%,-8%,4,7%,-61%
CCCCc1cc(=O)oc2cc(OCC(=O)NCc3cccnc3)c(Cl)cc12,·,·,·,·,·,-7%
O=C(Nc1ccc([C@H]2OCC(=O)N(Cc3ccc(F)cc3)[C@@H]2CO)cc1)c1cnccn1,·,·,·,·,·,12%
Cc1csc(-c2coc3cc(O)cc(C)c3c2=O)n1,?,?,16µM*,20,?,-11%[57.4 µM]
CN(C)S(=O)(=O)c1ccc(C(=O)NCCN2C(=O)S/C(=C\c3cccnc3)C2=O)cc1,?,-10%,?,-10,-1%,-5%
CC(Oc1ccc(C(C)(C)C)cc1)C(=O)NCC(c1ccco1)N1CCCC1 (configuration not stated),21µM*,-13%,23µM*,?,-7%,1%
